Experimental data from ChEMBL document CHEMBL3433997, “St. Jude Leishmania screening dataset” (2016).

Assays:
Type in all cases: functional
[1] = target: Solute carrier family 2, facilitated glucose transporter member 1 (Homo sapiens) (UniProt P11166); experiment: ST_JUDE_LEISH: Cytotoxicity at 2uM final concentration against transgenic Leishmania Mexicana promastigotes LmGLUT1 that are glucose transport deficient and complemented with the human glucose transporter GLUT1. Activity is measured by DNA content using SYBR green in vitro
[2] = target: Hexose transporter 1 (Plasmodium falciparum) (UniProt O97467); experiment: ST_JUDE_LEISH: Cytotoxicity at 2uM final concentration against transgenic Leishmania Mexicana promastigotes LmPfHT that are glucose transport deficient and complemented with the Plasmodium falciparum hexose transporter. Activity is measured by DNA content using SYBR green in vitro
[3] = target: Glucose transporter (Leishmania mexicana) (UniProt O61059); experiment: ST_JUDE_LEISH: Cytotoxicity at 2uM final concentration against transgenic Leishmania Mexicana promastigotes LmGT2 that are glucose transport deficient and complemented with the L. Mexicana glucose transporter 2. Activity is measured by DNA content using SYBR green in vitro

Solute carrier family 2, facilitated glucose transporter member 1 (Homo sapiens), sequence (P11166 whole entry): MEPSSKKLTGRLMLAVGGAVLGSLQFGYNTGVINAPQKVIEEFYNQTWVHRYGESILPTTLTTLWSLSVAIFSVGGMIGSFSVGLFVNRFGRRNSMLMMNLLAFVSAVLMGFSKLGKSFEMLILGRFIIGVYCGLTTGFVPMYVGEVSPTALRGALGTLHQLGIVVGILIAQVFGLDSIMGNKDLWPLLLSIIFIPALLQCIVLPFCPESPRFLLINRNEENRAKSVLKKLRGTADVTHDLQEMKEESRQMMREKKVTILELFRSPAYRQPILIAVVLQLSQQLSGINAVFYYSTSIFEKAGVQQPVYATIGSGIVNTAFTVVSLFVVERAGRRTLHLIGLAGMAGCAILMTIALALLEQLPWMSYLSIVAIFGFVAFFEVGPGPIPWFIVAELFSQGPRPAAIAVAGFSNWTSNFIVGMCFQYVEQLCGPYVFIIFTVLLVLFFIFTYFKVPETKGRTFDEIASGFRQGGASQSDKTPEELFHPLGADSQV

SMILES: CCCc1cc(OC)c(C[C@@H]2c3cc(O)c(Cl)cc3CCN2C)cc1OC
- inhibition [1]: 3.17%
- inhibition [2]: 2.87%
- inhibition [3]: 3%

SMILES: CC1(C)NC(N)=NC(=N)N1OCCCc1cc(Cl)c(Cl)cc1Cl
- inhibition [1]: 3.14%
- inhibition [2]: 2.31%
- inhibition [3]: 2.77%

SMILES: CC(C)CCN1CCC(Oc2ccc(NC(=O)c3cccs3)cc2Cl)C1 (stereo unspecified)
- inhibition [1]: 10.2%
- inhibition [2]: 11.8%
- inhibition [3]: 9.02%

SMILES: O=C(Nc1ccccc1)NC1CCN(CCC2(c3ccc(Cl)c(Cl)c3)COCN(C(=O)c3ccccc3)C2)C1 (stereo unspecified)
- inhibition [1]: 4.31%
- inhibition [2]: 4.43%
- inhibition [3]: 4.63%

SMILES: O=[N+]([O-])c1cccc(CNCC2CCN(Cc3ccc(-c4ccccc4)cc3)CC2)c1
- inhibition [1]: 3.06%
- inhibition [2]: 2.39%
- inhibition [3]: 0.56%

SMILES: COc1ccccc1C1CC(c2ccccc2)=NN1C(=O)c1ccccc1 (stereo unspecified)
- inhibition [1]: -3.13%
- inhibition [2]: -0.25%
- inhibition [3]: -0.28%

SMILES: Cc1cc(N(C)C)nc(Nc2ccc(NC(=O)c3ccc(Br)o3)cc2)n1
- inhibition [1]: 7.73%
- inhibition [2]: 9.85%
- inhibition [3]: 3.96%

SMILES: COc1cc2c(cc1C(F)(F)F)N(C(=O)Nc1cc(F)c(F)c(-c3cccnc3)c1)CC2
- inhibition [1]: 10.1%
- inhibition [2]: 1.42%
- inhibition [3]: -4.39%

SMILES: c1ccc(-c2ccc(CNCc3ccc(-c4cccc(-c5nc6ccccc6[nH]5)c4)cc3)s2)nc1
- inhibition [1]: 1.04%
- inhibition [2]: 2.78%
- inhibition [3]: 0.61%

SMILES: CN1CCC(C(=O)N(Cc2ccc(-c3ccc(CNCCc4ccc(S(C)(=O)=O)cc4)cn3)cc2)C2CCN(Cc3ccccc3)CC2)CC1
- inhibition [1]: 3.07%
- inhibition [2]: 2.62%
- inhibition [3]: 5.75%

SMILES: O=C(COc1ccc(C(=O)c2ccccc2)cc1)Nc1nccs1
- inhibition [1]: 0.24%
- inhibition [2]: 0.43%
- inhibition [3]: -3.28%

SMILES: Cc1cc(Nc2ccc(C)c(Cl)c2)n2nc(C(F)(F)F)nc2n1
- inhibition [1]: 6.65%
- inhibition [2]: 2.47%
- inhibition [3]: 1.18%

SMILES: CO/C(=C\C=C\c1cc2cc(Cl)c(Cl)cc2[nH]1)C(=O)NCCCN1CCN(c2cccc(OC)c2)CC1
- inhibition [1]: 8.59%
- inhibition [2]: 8.04%
- inhibition [3]: 9.1%

SMILES: CC(C)(C(=O)NCCC1CCN(CCCCCNC(=O)/C=C/c2ccc(Cl)c(Cl)c2)CC1)c1ccc(Cl)cc1
- inhibition [1]: 5.49%
- inhibition [2]: 4.45%
- inhibition [3]: 4.35%

SMILES: O=C1C(=Cc2c(O)ccc3ccccc23)SC(=NCc2ccccc2)N1Cc1ccccc1
- inhibition [1]: 3.93%
- inhibition [2]: 2.01%
- inhibition [3]: 3.38%

SMILES: CCc1nc(N)nc(N)c1-c1ccccc1
- inhibition [1]: 2.31%
- inhibition [2]: 2.67%
- inhibition [3]: 3.69%

SMILES: CCOc1cc(Br)c(C(C)NC(=O)c2cccc(OC)c2)cc1OCC (stereo unspecified)
- inhibition [1]: 0.82%
- inhibition [2]: 0.03%
- inhibition [3]: -0.19%

SMILES: Cc1nnc(-c2cccc(Nc3ccnc4cc(-c5nccs5)ccc34)c2)o1
- inhibition [1]: 11.2%
- inhibition [2]: 11.8%
- inhibition [3]: 9.75%

SMILES: O=C(Nc1ccc2c(c1)CCC2)N[C@H]1CCN(Cc2ccc(OCCCN3CCCCC3)cc2)C1
- inhibition [1]: 1.25%
- inhibition [2]: 2.37%
- inhibition [3]: 2.47%

SMILES: Cc1csc(-c2nc(NCc3cccnc3)ncc2-c2ccsc2)n1
- inhibition [1]: 2.02%
- inhibition [2]: 2.53%
- inhibition [3]: 3.04%

SMILES: COc1ccccc1C(C)NCC(=O)Nc1cccc(C(=O)Nc2cccc(C(F)(F)F)c2)c1 (stereo unspecified)
- inhibition [1]: 3.9%
- inhibition [2]: -0.5%
- inhibition [3]: 4.16%

SMILES: CC(C)CCNc1nc(NCCCc2ccccc2)c2cc(O)ccc2n1
- inhibition [1]: 24.8%
- inhibition [2]: 18.8%
- inhibition [3]: 8.25%
